These results are taken from PubChem BioAssay (NCATS).

Structures are written as SMILES. Results filed as inconclusive are left out. The source made the active and inactive calls. The call rests on the fitted dose curve; in most records, active means well fitted curve in the direction sought with a large enough effect; inconclusive means small, poorly fitted or top-dose-only effect, or another doubt; inactive means no such curve, though single readings can be large; an effect the other way counts as inactive or inconclusive.

Assay [1] has as its target Glutathione peroxidase 1 (Homo sapiens) (UniProt P07203). Description: Primary qHTS Assay for Inhibitors of Recombinant Selenoprotein Glutathione Peroxidase 1 (GPX1) (AID 1845191). Further: nearly all actives have a fitted effect of over 65% in size. Further: potency means the concentration at half of the fitted maximal effect. A digest of the protocol:
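GR-coupled assay: compounds preincubated 30 min at room temperature with GPX1, then reaction started with CHP; final 10 nM GPX1, 1 mM GSH, 0.5 mM CHP, 0.5 mM NADPH, 100 nM GR, 0.01% BSA, pH 7.5 Tris buffer. NADPH fluorescence (340/450 nm) read at 0 and 15 min.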
In general terms: In qHTS, concentration-response curves come from the screen itself.

The target in assay [2] is Phospholipid hydroperoxide glutathione peroxidase GPX4 (Homo sapiens) (UniProt P36969). As to the kind of experiment: Primary qHTS Assay for Inhibitors of Recombinant Selenoprotein Glutathione Peroxidase 4 (GPX4) (AID 1845192). Further: nearly all actives have a fitted effect of over 65% in size. In short, it runs like this:
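GR-coupled assay: recombinant GPX4 preincubated 30 min with compound at room temperature; final 200 nM GPX4, 1 mM GSH, 0.5 mM cumene hydroperoxide, 0.5 mM NADPH, 100 nM GR, 0.01% BSA, pH 7.5 Tris. NADPH fluorescence (340/450 nm) read at 0 and 15 min.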

The target in assay [3] is Metallo-beta-lactamase type 2 (Klebsiella pneumoniae) (UniProt C7C422). As to the kind of experiment: qHTS to identify inhibitors of the New Delhi Metallo-beta-lactamase (NDM): assay validation screen against the NCATS LOPAC Collection (AID 1794843).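 Further: nitrocefin turnover by NDM-1 measured as 485 nm absorbance at plateau; series mostly up to about 38 µM.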 In short, it runs like this: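 NDM-1 at 2 nM final in 50 mM HEPES pH 7.0, 1 uM ZnSO4, 0.01% Tween20, preincubated with LOPAC compounds pinned in DMSO; 50 uM nitrocefin (stock) added. Hydrolysis read as absorbance at 485 nm in the plateau phase.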
Metallo-beta-lactamase type 2 (Klebsiella pneumoniae), sequence (C7C422 whole entry, looked up): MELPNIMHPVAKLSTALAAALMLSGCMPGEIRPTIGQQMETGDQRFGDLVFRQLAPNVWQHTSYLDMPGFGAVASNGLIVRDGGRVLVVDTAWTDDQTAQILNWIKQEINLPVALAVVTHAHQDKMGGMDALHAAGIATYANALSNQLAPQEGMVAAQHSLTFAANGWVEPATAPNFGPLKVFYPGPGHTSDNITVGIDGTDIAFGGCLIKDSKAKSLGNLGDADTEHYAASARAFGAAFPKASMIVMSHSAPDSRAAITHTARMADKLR

Assay [4] in a line: Quantitative High-Throughput drug screen in 47 multiple myeloma cell lines against the NCATS MIPE library collection: FR4_PLB cell viability assay (AID 1918924; further: nearly all actives have a fitted effect of over 35% in size; further: potency means the concentration at half of the fitted maximal effect). A digest of the protocol:
(§1)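 Myeloma cell lines, 500 cells per well, exposed to MIPE 4.0 library compounds for 48 h at 37C, 5% CO2. Viability from ATP by CellTiter-Glo luminescence; normalised to DMSO (100%) and media-only (0%) wells.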

The nature of assay [5]: Quantitative High-Throughput drug screen in 47 multiple myeloma cell lines against the NCATS MIPE library collection: Delta47_JCRB cell viability assay (AID 1918925; further: nearly all actives have a fitted effect of over 45% in size; further: potency means the concentration at half of the fitted maximal effect). In short, it runs like this:
(§2)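 qHTS of the MIPE 4.0 collection: 500 myeloma cells/well, 48 h drug exposure at 37C in 5% CO2, then CellTiter-Glo for 5 min at room temperature before luminescence reading.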

Assay [6] is described as follows: Quantitative High-Throughput drug screen in 47 multiple myeloma cell lines against the NCATS MIPE library collection: EJM_DSMZ cell viability assay (AID 1918926; further: nearly all actives have a fitted effect of over 30% in size; further: potency means the concentration at half of the fitted maximal effect). A digest of the protocol: as §2
Assay [7] is described as follows: Quantitative High-Throughput drug screen in 47 multiple myeloma cell lines against the NCATS MIPE library collection: AMO1_DSMZ cell viability assay (AID 1918927; further: nearly all actives have a fitted effect of over 30% in size; further: potency means the concentration at half of the fitted maximal effect). A digest of the protocol: as §2
Assay [8] is described as follows: Quantitative High-Throughput drug screen in 47 multiple myeloma cell lines against the NCATS MIPE library collection: ARP1_JJKsccF8 cell viability assay (AID 1918928; further: nearly all actives have a fitted effect of over 40% in size; further: potency means the concentration at half of the fitted maximal effect). In short, it runs like this:
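Myeloma cells at 500 per well in 1536-well format treated with MIPE 4.0 library by pin transfer for 48 h at 37C, 5% CO2. Viability from ATP luminescence (CellTiter-Glo), normalized to DMSO (100%) and media-only (0%) wells.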

The nature of assay [9]: Quantitative High-Throughput drug screen in 47 multiple myeloma cell lines against the NCATS MIPE library collection: Karpas620_DSMZ cell viability assay (AID 1918959). Further: nearly all actives have a fitted effect of over 30% in size. Further: potency means the concentration at half of the fitted maximal effect. A digest of the protocol:
as §1

The target in assay [10] is Luciferin 4-monooxygenase (Photinus pyralis) (UniProt P08659). Description: Primary firefly luciferase (FLuc) qHTS assay for identification of artifact compounds. (AID 1845220). Further: nearly all actives have a fitted effect of over 60% in size. Conditions: outcome: dose series up to 54.1 µM unless noted. A digest of the protocol: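 Enzymatic FLuc inhibition assay: compounds pre-exposed to luciferin/ATP (10 uM each) for 15 min, then purified P. pyralis enzyme at 10 nM added. Read-out: luminescence at 5 min.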

Assay [11] deals with Nanoluciferase (engineered Oplophorus gracilirostris luciferase). As to the kind of experiment: Primary Nanoluciferase (NLuc) qHTS assay for identification of artifact compounds. (AID 1845222).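 Further: NLuc secreted into diluted conditioned medium of S16 cells; series mostly up to about 54 µM.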 In short, it runs like this: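 S16 cell supernatant NLuc, 1:55; cpds qHTS; 15 min RT dark; Nano-Glo substrate 1:100, 5 min; luminescence; Hill fit of % inhibition.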
Assay [12] can be described thus: Primary redox qHTS assay for identification of artifact compounds. (AID 1845223). In short, it runs like this: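 Amplex Red (25 uM) and HRP (250 mU/mL) in HBSS, with compounds for 15 min, then 250 uM DTT for 30 min, room temperature, dark. Fluorescence 525/598 nm read; normalized to DMSO and 10 uM DA3003; Hill fit.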
A short description of assay [13]: Quantitative High-Throughput drug screen in 47 multiple myeloma cell lines against the NCATS MIPE library collection: ARD_JJKsccE7 cell viability assay (AID 1918929; further: potency means the concentration at half of the fitted maximal effect). A digest of the protocol:
as §2

Phospholipid hydroperoxide glutathione peroxidase GPX4 (Homo sapiens), sequence (P36969 whole entry, looked up): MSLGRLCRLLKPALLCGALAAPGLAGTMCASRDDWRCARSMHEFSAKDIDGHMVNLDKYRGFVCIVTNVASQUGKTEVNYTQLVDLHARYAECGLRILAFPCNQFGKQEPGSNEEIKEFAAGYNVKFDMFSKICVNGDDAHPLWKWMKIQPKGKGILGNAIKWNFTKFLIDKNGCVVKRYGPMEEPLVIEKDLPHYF
Glutathione peroxidase 1 (Homo sapiens), sequence (P07203 whole entry, looked up): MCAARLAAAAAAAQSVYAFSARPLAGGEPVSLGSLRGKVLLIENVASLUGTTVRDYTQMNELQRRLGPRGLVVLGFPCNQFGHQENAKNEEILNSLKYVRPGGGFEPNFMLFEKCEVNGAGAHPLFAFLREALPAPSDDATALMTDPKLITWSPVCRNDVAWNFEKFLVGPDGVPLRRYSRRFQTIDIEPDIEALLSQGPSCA

For the compound `NC(CP(=O)(O)O)C(=O)O` (configuration not stated), the Potency entry in assay [1] and in assay [2] was “inactive” each time.

Regarding `CS(=N)(=O)CC[C@H](N)C(=O)O` (some centres not stated), the result in assay [3] was inactive. Further, the Potency entry in [1] and in [2] was “inactive” throughout.

On to `CCCCCCCCCCCCCCCC[N+](C)(C)C`, for which the Potency entry in assay [1] and in assay [2] was “inactive” in each case.

For `CC[N+]1(CCOC(=O)C(O)(c2ccccc2)c2ccccc2)CCCCC1`, the Potency result in assay [1] and in assay [2] was “inactive” each time.

With `COC(=O)[C@@H](N)CCCN=C(N)N[N+](=O)[O-]`, the call in assay [3] was inactive. For the same compound, the Potency result in assay [1], in [2], in [4], in assay [5], in assay [6] and in [7] was “inactive” each time. In addition, the Potency entry in assay [8] and in assay [9] was “inactive” each time.

On to `O=C(O)COc1ccccc1`, for which the Potency entry in assay [1] and in assay [2] was “inactive” throughout.

`CN(C)NC(=O)CCC(=O)O`: the Potency result in assay [1], in [2], in assay [4], in assay [6], in assay [7] and in assay [9] was “inactive” each time.

As for `CSCC[C@@H](NC(=O)[C@@H](Cc1ccccc1)NC(=O)CNC(=O)CNC(=O)[C@@H](N)Cc1ccc(O)cc1)C(=O)O`, the Potency entry in assay [1], in [2], in [4], in [5], in [6] and in assay [7] was “inactive” throughout. Besides, in assay [8], the Potency result is “inactive”.

With `COC1=C[C@@H]2[C@@H]3Cc4ccc(OC)c(O)c4[C@]2(CCN3C)CC1=O`, the Potency entry in assay [1] and in [2] was “inactive” each time. For the same compound, the outcome in assay [10], in assay [11] and in [12] was inactive. For the same compound, the Potency is 3.32 µM (active) in assay [5], 3.32 µM (active) in assay [7], 26.4 µM (active) in assay [8] and 20.9 µM (active) in assay [9].

With `COc1cc([C@@H]2c3cc4c(cc3[C@@H](O)C3COC(=O)C32)OCO4)cc(OC)c1O` (some centres not stated), the Potency entry in assay [1] and in assay [2] was “inactive” throughout. Moreover, the Potency was 0.0264 µM (active) in assay [5]; 0.0469 µM (active) in [6]; 0.001 µM (active) in assay [7]; 0.0209 µM (active) in [8]; 0.0187 µM (active) in [9].

Consider `CCOP(=O)(OCC)C(C)NC(=O)N(CCCl)N=O` (configuration not stated), for which the Potency result in assay [1], in assay [2], in [4], in [5], in assay [6] and in assay [7] was “inactive” each time. Further, the Potency result in assay [8] and in [9] was “inactive” in each case.

Regarding `CCN1C[C@]2(OC(=O)c3ccccc3NC(C)=O)CC[C@H](OC)[C@@]34[C@H]5CC6[C@@H](OC)C[C@](O)(C(C[C@@H]23)[C@@H]14)[C@@]5(O)[C@@H]6OC`, the Potency result in [1], in assay [2], in assay [4], in assay [5], in [6] and in assay [7] was “inactive” in each case. The Potency entry in assay [8] and in assay [9] was “inactive” in each case.

On to `CCNC(=O)CC1N=C(c2ccc(Cl)cc2)c2cc(OC)ccc2-n2c(C)nnc21` (configuration not stated), for which the Potency entry in assay [1] and in [2] was “inactive” throughout. For the same compound, the compound was classed as inactive in assay [10], in [11] and in [12]. In addition, the Potency is 6.62 µM (active) in assay [5] and 10.5 µM (active) in assay [7].

With `CN[C@@H]1Cc2cccc3[nH]c(=O)n(c23)C1`, the Potency result in [1], in [2], in assay [5], in [6] and in assay [9] was “inactive” each time. Moreover, the Potency in assay [4] was 11.8 µM (active).

As for `CC(C)(C)NC[C@H](O)c1ccc(O)cc1Cl`, the Potency entry in [1] and in [2] was “inactive” throughout. The outcome in [10], in assay [11] and in [12] was inactive.

Consider `Cc1ccccc1-n1c(Cn2ncc3c(N)ncnc32)nc2cccc(C)c2c1=O`, for which the Potency entry in [1] and in [2] was “inactive” in each case. For the same compound, the compound was classed as inactive in assay [10], in assay [11] and in [12]. For the same compound, the Potency is 4.69 µM (active) in assay [4]; 0.209 µM (active) in assay [5]; 16.6 µM (active) in assay [6]; 0.148 µM (active) in [7]; 4.69 µM (active) in assay [8]; 0.118 µM (active) in assay [13]. In addition, in [9], the Potency is 0.0372 µM (active).

For the compound `COc1ccc(N(C(=O)Oc2c(C)cccc2C)c2ccnc(Nc3ccc(N4CCN(C)CC4)cc3)n2)c(OC)c1`, the Potency result in [1] and in [2] was “inactive” each time. The call in assay [10], in assay [11] and in assay [12] was inactive. For the same compound, the Potency in [5] was 4.18 µM (active); in assay [6], 0.743 µM (active); in assay [7], 1.48 µM (active); in assay [9] it was 2.64 µM (active).

Turning to `CCN(CC)C(=O)c1ccc(C2=CC3(CCNCC3)Oc3cccc(O)c32)cc1`, the Potency entry in assay [1], in [2], in assay [5], in assay [6], in assay [7] and in assay [13] was “inactive” each time. Moreover, in assay [9], the Potency result is “inactive”. Further, the compound was classed as inactive in [10], in assay [11] and in assay [12].

Consider `C[C@]12N[C@H](Cc3ccccc31)c1ccccc12`, for which the Potency result in assay [1] and in assay [2] was “inactive” throughout.

Turning to `CN1CCN(c2ccc([N+](=O)[O-])c3no[n+]([O-])c23)CC1`, the Potency was 18.3 µM (active) in assay [1]; 8.33 µM (active) in assay [5]; 16.6 µM (active) in [7]; 9.35 µM (active) in assay [8]; 20.9 µM (active) in [9]. Further, the Potency result in assay [2] was “inactive”. Moreover, the call in assay [10] and in assay [12] was inactive.

In the case of `CC(=O)Nc1ccc(OC[C@](C)(O)C(=O)Nc2ccc([N+](=O)[O-])c(C(F)(F)F)c2)cc1`, the Potency entry in [1], in assay [2], in assay [4] and in assay [9] was “inactive” each time. Moreover, the outcome in assay [10], in assay [11] and in assay [12] was inactive.

For `O=C(NCC1CCOCC1)c1cnc(Nc2ccc(Cl)cc2Cl)nc1C(F)(F)F`, the Potency result in assay [1], in assay [2] and in assay [6] was “inactive” throughout. Further, the call in assay [10], in [11] and in assay [12] was inactive. Also, the Potency was 14.8 µM (active) in assay [4], 7.43 µM (active) in assay [5], 18.7 µM (active) in [7] and 5.26 µM (active) in [9].

As for `O=C(O)CNC(=O)c1c(O)c2ccccc2n(Cc2ccccc2)c1=O`, the Potency entry in assay [1], in assay [2], in assay [4], in assay [5], in [6] and in assay [7] was “inactive” throughout. Also, the Potency result in assay [8] and in assay [9] was “inactive” in each case. For the same compound, the compound was classed as inactive in assay [10], in assay [11] and in [12].

`CC1(N2CCC(n3c([C@@H]4CCCNC4)nc4ccccc43)CC2)CCCCCCC1`: the Potency result in [1], in [2] and in assay [6] was “inactive” throughout. For the same compound, the outcome in assay [10], in assay [11] and in [12] was inactive. Also, the Potency was 23.5 µM (active) in assay [4], 13.2 µM (active) in [5], 26.4 µM (active) in [7] and 9.35 µM (active) in [9].
